{"source": "paper PMC4336329", "about": "(PLoS ONE, 2015)", "note": "The campaign covered roughly 310,000 compounds. About 14,000 (4.5%) showed an effect of 50% or more. Effects have a minus sign here. The full list was thinned out, with strong results kept by preference.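 Also: peak tail current of the secondary pulse compared with the same well before compound.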", "data": [{"biological_target": "human ether-à-go-go-related gene (hERG) potassium channel (human, UniProt Q12809)", "sequence (Q12809 whole entry, looked up)": "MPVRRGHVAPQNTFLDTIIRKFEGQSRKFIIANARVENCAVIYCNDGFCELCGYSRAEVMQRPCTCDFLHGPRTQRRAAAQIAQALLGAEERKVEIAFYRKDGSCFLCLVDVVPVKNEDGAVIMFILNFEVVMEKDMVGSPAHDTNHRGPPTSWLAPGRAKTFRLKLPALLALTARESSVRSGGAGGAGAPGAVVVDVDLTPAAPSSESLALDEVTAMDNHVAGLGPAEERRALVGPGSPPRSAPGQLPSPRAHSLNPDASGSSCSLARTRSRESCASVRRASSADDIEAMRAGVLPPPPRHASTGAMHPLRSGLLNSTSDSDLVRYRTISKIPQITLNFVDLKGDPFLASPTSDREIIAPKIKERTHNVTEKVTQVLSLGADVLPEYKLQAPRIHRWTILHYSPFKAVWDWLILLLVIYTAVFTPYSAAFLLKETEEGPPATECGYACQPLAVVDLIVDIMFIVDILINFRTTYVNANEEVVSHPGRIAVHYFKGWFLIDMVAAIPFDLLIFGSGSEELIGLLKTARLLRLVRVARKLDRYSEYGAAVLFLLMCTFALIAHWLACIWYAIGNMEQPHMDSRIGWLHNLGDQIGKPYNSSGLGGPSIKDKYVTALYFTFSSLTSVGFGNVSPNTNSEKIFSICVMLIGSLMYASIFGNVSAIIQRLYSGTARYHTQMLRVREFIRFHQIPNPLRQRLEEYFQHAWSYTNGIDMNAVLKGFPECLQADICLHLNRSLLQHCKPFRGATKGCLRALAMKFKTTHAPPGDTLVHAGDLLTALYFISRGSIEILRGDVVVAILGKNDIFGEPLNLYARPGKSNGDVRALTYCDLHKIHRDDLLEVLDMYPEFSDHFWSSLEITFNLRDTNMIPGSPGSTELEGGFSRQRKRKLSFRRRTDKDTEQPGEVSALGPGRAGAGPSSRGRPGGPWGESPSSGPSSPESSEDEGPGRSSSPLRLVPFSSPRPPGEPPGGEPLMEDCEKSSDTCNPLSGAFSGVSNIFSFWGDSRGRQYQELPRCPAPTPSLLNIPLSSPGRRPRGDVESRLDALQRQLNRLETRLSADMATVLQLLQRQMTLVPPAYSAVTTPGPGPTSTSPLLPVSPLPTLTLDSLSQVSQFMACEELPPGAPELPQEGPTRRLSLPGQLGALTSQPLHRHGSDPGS", "test": "primary screen, population patch clamp on CHO cells stably expressing hERG; higher = less effect of the substance", "units": {"hERG current change (%, negative = inhibition) at 10uM": "%"}, "values": [{"smiles": "C#CC(C)(C)NC(=O)c1ccccc1OC", "hERG current change (%, negative = inhibition) at 10uM": 1.69}, {"smiles": "CC1CN(C(=O)/C=C/c2ccc(SC(F)F)cc2)CC(C)O1", "note": "(centres unmarked)", "hERG current change (%, negative = inhibition) at 10uM": -59.6}, {"smiles": "COc1ccc(-c2cc(-c3ccc(O)cc3)nc(N)c2C#N)cc1", "hERG current change (%, negative = inhibition) at 10uM": 3.91}, {"smiles": "CN(CC1CCN(CCc2cccc(C(F)(F)F)c2)CC1)C(=O)c1ccc(F)cc1", "hERG current change (%, negative = inhibition) at 10uM": -70.8}, {"smiles": "COc1ccc(CN2CCC(Cc3ccccc3)CC2)cc1OC.O=C(O)C(=O)O", "hERG current change (%, negative = inhibition) at 10uM": -70.3}, {"smiles": "Cc1cc(C)n(-c2nc3c(c(=O)[nH]c(=O)n3C)n2CC(O)COc2ccc(Cl)cc2Cl)n1", "note": "(centres unmarked)", "hERG current change (%, negative = inhibition) at 10uM": -3.56}, {"smiles": "CS(=O)(=O)N1CCN(C(=O)c2cc3ccccc3oc2=O)CC1", "hERG current change (%, negative = inhibition) at 10uM": -0.0734}, {"smiles": "O=C(CN1CCN(S(=O)(=O)c2ccc(Cl)cc2)CC1)NC1CCCC1", "hERG current change (%, negative = inhibition) at 10uM": -50.2}, {"smiles": "OC1(c2cccs2)CN(c2ccc(Cl)cc2)C2=[N+]1CCCS2.[Br-]", "note": "(centres unmarked)", "hERG current change (%, negative = inhibition) at 10uM": -73.6}, {"smiles": "CCc1ccccc1N/N=C(/C)c1c(O)cc(C)oc1=O", "hERG current change (%, negative = inhibition) at 10uM": -1.91}, {"smiles": "CN(C)CCCNC(=O)c1cc(C(=O)c2ccccc2F)c[nH]1", "hERG current change (%, negative = inhibition) at 10uM": 1.23}, {"smiles": "COc1ccc(N2CCN(C(=O)Cn3cnc4sc(C)c(S(=O)(=O)N5CCOCC5)c4c3=O)CC2)cc1", "hERG current change (%, negative = inhibition) at 10uM": -20.7}, {"smiles": "Cc1ccc(N2CC(C(=O)NCCc3ccc(S(N)(=O)=O)cc3)CC2=O)cc1", "note": "(centres unmarked)", "hERG current change (%, negative = inhibition) at 10uM": 22.5}, {"smiles": "O=C(CSc1ccc(-c2ccco2)nn1)c1ccccc1", "hERG current change (%, negative = inhibition) at 10uM": -9.74}, {"smiles": "COc1cccc(-c2nc3n(n2)C(c2cccs2)C(C(=O)Nc2cccnc2)=C(C)N3)c1", "note": "(centres unmarked)", "hERG current change (%, negative = inhibition) at 10uM": -72.3}, {"smiles": "C=CCn1c(SCC(=O)OCC)nc2cc(C(=O)NCc3ccco3)ccc2c1=O", "hERG current change (%, negative = inhibition) at 10uM": -17.6}, {"smiles": "Cc1ccc(OCC(=O)N2CCN(C(=O)c3ccco3)CC2)cc1", "hERG current change (%, negative = inhibition) at 10uM": -37.7}, {"smiles": "COc1ccc(C(=O)NC2CCCCC2)cc1S(=O)(=O)N1CCOCC1", "hERG current change (%, negative = inhibition) at 10uM": -14.8}, {"smiles": "O=C(CN1CCN(S(=O)(=O)c2ccccc2)CC1)Nc1ccc(Cl)c([N+](=O)[O-])c1", "hERG current change (%, negative = inhibition) at 10uM": -65}, {"smiles": "CC1CCN(Cc2nc(-c3ccc(Cl)cc3)no2)CC1", "hERG current change (%, negative = inhibition) at 10uM": 8.57}, {"smiles": "COc1cc(NC(=O)Cn2cnc3c(nc4n3CCCCC4)c2=O)cc(OC)c1OC", "hERG current change (%, negative = inhibition) at 10uM": 22.8}, {"smiles": "COc1cc(NC(=O)Nc2ccc3c(c2)OCO3)cc(OC)c1OC", "hERG current change (%, negative = inhibition) at 10uM": 31.4}, {"smiles": "CCOC(=O)c1ccc(NC(=O)c2ccc(OC(C)C)c(OC)c2)cc1", "hERG current change (%, negative = inhibition) at 10uM": -3.47}, {"smiles": "CCn1c(CCNC(=O)c2ccccc2Cl)n[nH]c1=S", "hERG current change (%, negative = inhibition) at 10uM": 12}, {"smiles": "Cc1nn(C(=O)CCC(=O)NCc2ccccc2Cl)c2ccccc12", "hERG current change (%, negative = inhibition) at 10uM": 15.2}, {"smiles": "COC(=O)c1cc(S(=O)(=O)NCC2CCN(CCc3cccs3)CC2)c[nH]1", "hERG current change (%, negative = inhibition) at 10uM": -51.1}, {"smiles": "c1nc(Nc2ccc(N3CCOCC3)cc2)c2ccsc2n1", "hERG current change (%, negative = inhibition) at 10uM": -7.59}, {"smiles": "COc1cc(OC)c2ccc(=O)oc2c1C(CCN1CCCC1)c1ccc2c(c1)OCO2", "note": "(centres unmarked)", "hERG current change (%, negative = inhibition) at 10uM": -56.7}, {"smiles": "O=C(NCC1CCN(Cc2ccccc2Cl)CC1)Nc1ccccc1F", "hERG current change (%, negative = inhibition) at 10uM": -44.7}, {"smiles": "COc1ccc(CN2CCC(CO)(Cc3cccc(C(F)(F)F)c3)CC2)cc1Cn1cccn1", "hERG current change (%, negative = inhibition) at 10uM": -75.7}, {"smiles": "CCOC(=O)CNc1ncnc2nc[nH]c12", "hERG current change (%, negative = inhibition) at 10uM": 9.53}, {"smiles": "CC1Cc2nc(SCC(=O)N3CCN(c4ccccc4)CC3)n(CCc3ccccc3)c(=O)c2S1", "note": "(centres unmarked)", "hERG current change (%, negative = inhibition) at 10uM": -47.1}, {"smiles": "Cc1nn(-c2ccccc2)c2c1C(c1ccc(F)cc1F)C(C#N)=C(N)O2", "note": "(centres unmarked)", "hERG current change (%, negative = inhibition) at 10uM": -9.42}, {"smiles": "CCOc1c(Cl)cc(CNC(C)(C)CC(C)(C)C)cc1OC.Cl", "hERG current change (%, negative = inhibition) at 10uM": -13.2}, {"smiles": "COc1ccc(C(=O)C2CCCN(CCO)C2)c(C)c1", "note": "(centres unmarked)", "hERG current change (%, negative = inhibition) at 10uM": 4.23}, {"smiles": "CCS(=O)(=O)N1CCN(C2Cc3ccccc3C2)CC1.O=C(O)C(=O)O", "hERG current change (%, negative = inhibition) at 10uM": 3.3}, {"smiles": "O=C(COc1ccc2ccccc2c1)NCCNC(=O)COc1ccc2ccccc2c1", "hERG current change (%, negative = inhibition) at 10uM": 17.2}, {"smiles": "COC(=O)CCn1nnc(-c2ccc(C)cc2)n1", "hERG current change (%, negative = inhibition) at 10uM": 12.3}, {"smiles": "O=[N+]([O-])c1cc(CN2CCC(O)CC2)ccc1Cl", "hERG current change (%, negative = inhibition) at 10uM": 9.08}, {"smiles": "COc1ccc(CCNC(=O)C2CC2)cc1", "hERG current change (%, negative = inhibition) at 10uM": 0.64}, {"smiles": "Cc1nn(C(=O)CN2C(=O)c3ccccc3C2=O)c(C)c1Br", "hERG current change (%, negative = inhibition) at 10uM": 5.28}, {"smiles": "Cc1ccccc1OCC(=O)NNC(=O)CN1C(=O)c2ccccc2C1=O", "hERG current change (%, negative = inhibition) at 10uM": -9.07}, {"smiles": "CCN(Cc1ccccc1)S(=O)(=O)c1ccc2c(c1)NC(=O)CS2", "hERG current change (%, negative = inhibition) at 10uM": -44.5}, {"smiles": "CCOC(=O)C(=NCCCN(C)C)NNc1cc(C(F)(F)F)ccc1Cl", "hERG current change (%, negative = inhibition) at 10uM": -18.5}, {"smiles": "S=C(NC1CCCC1)N1CCN(c2ccc(Cl)cc2)CC1", "hERG current change (%, negative = inhibition) at 10uM": -13.6}, {"smiles": "O=C(O)c1cc(=O)n(Cc2ccccc2)c(=O)[nH]1", "hERG current change (%, negative = inhibition) at 10uM": 15}, {"smiles": "COc1ccc(C(c2nnnn2C2CCCC2)N2CCN(C3CCCC3)CC2)cc1OC.Cl", "note": "(centres unmarked)", "hERG current change (%, negative = inhibition) at 10uM": -22.7}, {"smiles": "O=C(CSc1nc2nn(-c3ccccc3)c(=O)c-2c2n1CCCCC2)Nc1ccc(F)cc1F", "hERG current change (%, negative = inhibition) at 10uM": -63.2}, {"smiles": "CCC(=O)N1CCc2cc(S(=O)(=O)N3CCc4ccccc43)ccc21", "hERG current change (%, negative = inhibition) at 10uM": 2.61}, {"smiles": "Cc1cccc(C(C(=O)NC2CCCCC2)N(C(=O)c2csnn2)C2CC2)c1", "note": "(centres unmarked)", "hERG current change (%, negative = inhibition) at 10uM": 7.99}, {"smiles": "C[N+](C)(C)CC(=O)Nc1ccc(Cl)cc1C(=O)c1ccccc1.[Br-]", "hERG current change (%, negative = inhibition) at 10uM": 21.4}, {"smiles": "COc1ccccc1NC(=S)N(CCCN(C)C)Cc1cc2cc3c(cc2[nH]c1=O)OCO3", "hERG current change (%, negative = inhibition) at 10uM": 33.3}, {"smiles": "Cc1cc(SCC(=O)Nc2c(C)n(C)n(-c3ccccc3)c2=O)nc2ccccc12", "hERG current change (%, negative = inhibition) at 10uM": -38.7}, {"smiles": "CC1CCN(C(=S)Nc2cccc(S(=O)(=O)N(C)C)c2)CC1", "hERG current change (%, negative = inhibition) at 10uM": 11.1}, {"smiles": "O=C(COC(=O)c1ncc(Cl)c(Cl)c1Cl)NC1CCCCCC1", "hERG current change (%, negative = inhibition) at 10uM": 19}, {"smiles": "CCOC(=O)Cn1c(S(=O)(=O)Cc2ccccc2Cl)nc(-c2ccccc2)c1-c1ccccc1", "hERG current change (%, negative = inhibition) at 10uM": -6.2}]}]}
